Measurements reported in PubChem BioAssay (NCI).
Compounds without any hit were thinned out: in the full panel of roughly 79,000, 15% have a hit. Active and inactive are the calls of the source. No stated cut-off is given here; in the data, active means growth inhibition above about 70%; inactive means the rest.

Tests used:
[1] = NCI Yeast Anticancer Drug Screen. Data for the rad52 strain (AID 147);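 further: 0% = growth of vehicle-treated control cultures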; details: S. cerevisiae rad52 mutant growth inhibition, stronger effect = higher value
Summary of the method: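 Vehicle-treated cultures served as the reference for growth inhibition of compound-exposed yeast bearing a DNA repair mutation.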

[2] = NCI Yeast Anticancer Drug Screen. Data for the wt1 strain (AID 149);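 further: 0% = growth of vehicle-treated wt1 cultures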; details: S. cerevisiae wt1 strain (SPY 50644) growth inhibition, stronger effect = higher value
Summary of the method: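 Using yeast strain wt1, compound-induced growth inhibition was determined against vehicle-treated cultures.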

[3] = NCI Yeast Anticancer Drug Screen. Data for the rad50EPP+ strain (AID 151);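 further: 0% = growth of vehicle-treated control cultures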; details: S. cerevisiae rad50 mutant strain, stronger effect = higher value
Summary of the method: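 In this screen, rad50EPP+ yeast were exposed to compounds. Growth inhibition was scored against vehicle-treated controls.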

[4] = NCI Yeast Anticancer Drug Screen. Data for the mgt1 strain (AID 153); details: S. cerevisiae mgt1 mutant growth inhibition, stronger effect = higher value
Summary of the method: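 mgt1 strain exposed; growth vs vehicle control recorded as inhibition.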

[5] = NCI Yeast Anticancer Drug Screen. Data for the rad50 strain (AID 155);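 further: 0% = growth of vehicle-only cultures of the same strain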; details: S. cerevisiae rad50 strain growth inhibition, stronger effect = higher value
Summary of the method: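 Relative growth inhibition (compound vs vehicle) was measured in yeast with a defined repair-gene alteration.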

[6] = NCI Yeast Anticancer Drug Screen. Data for the mec2-1 strain (AID 157); details: S. cerevisiae mec2-1 strain, stronger effect = higher value
Summary of the method: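 Vehicle-treated cultures served as reference for growth inhibition of compound-exposed mec2-1 yeast.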

[7] = NCI Yeast Anticancer Drug Screen. Data for the rad14 strain (AID 159);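 further: 0% = growth of vehicle-treated control cultures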; details: S. cerevisiae rad14 strain growth inhibition, stronger effect = higher value
Summary of the method: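 Screen for anticancer potential: a yeast strain altered in DNA damage repair is grown with compound, and reduced growth is quantified against vehicle controls.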

[8] = NCI Yeast Anticancer Drug Screen. Data for the sgs1 mgt1 strain (AID 161);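 further: 0% = growth of cultures given vehicle only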; details: S. cerevisiae sgs1 mgt1 strain, stronger effect = higher value
Summary of the method: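 Genetically altered yeast, compound exposure, growth inhibition relative to vehicle.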

[9] = NCI Yeast Anticancer Drug Screen. Data for the CLN2oe strain (AID 163);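 further: 0% = growth of vehicle-only control cultures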; details: S. cerevisiae CLN2oe strain, stronger effect = higher value
Summary of the method: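 Inhibition relative to vehicle-treated yeast is reported. Cells: strain with genetic alteration in cell-cycle control, grown with compound.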

[10] = NCI Yeast Anticancer Drug Screen. Data for the cln2 rad14 strain (AID 165);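 further: 0% = growth equal to vehicle treated cultures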; details: S. cerevisiae cln2 rad14 strain, stronger effect = higher value
Summary of the method: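 Each compound was tested on cln2 rad14 yeast. Inhibition of growth was calculated against vehicle-exposed controls.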

[11] = NCI Yeast Anticancer Drug Screen. Data for the bub3 strain (AID 167); details: S. cerevisiae bub3 mutant strain, stronger effect = higher value
Summary of the method: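 Screening used yeast with an engineered genetic alteration affecting cell cycle control. Compound-exposed cultures were compared with vehicle cultures, and reduced growth was taken as inhibition.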

[12] = NCI Yeast Anticancer Drug Screen. Data for the wt2 strain (AID 169);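 further: 0% = growth of vehicle-treated yeast cultures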; details: S. cerevisiae wt2 strain growth inhibition, stronger effect = higher value
Summary of the method: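 Inhibition of yeast growth was determined after compound treatment, normalised to controls receiving only vehicle.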

[13] = NCI Yeast Anticancer Drug Screen. Data for the mlh1 strain (AID 171);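 further: 0% = growth of vehicle-treated control cultures of the same strain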; details: S. cerevisiae mlh1 strain growth inhibition, stronger effect = higher value
Summary of the method: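 Vehicle-normalised growth inhibition of a repair- or checkpoint-altered yeast strain following compound treatment.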

[14] = NCI Yeast Anticancer Drug Screen. Data for the sgs1 strain (AID 173);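 further: 0% = growth of vehicle-only control cultures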; details: S. cerevisiae sgs1 mutant, stronger effect = higher value
Summary of the method: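 Screen format: yeast with repair or checkpoint alterations, compound exposure, growth read relative to vehicle.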

[15] = NCI Yeast Anticancer Drug Screen. Data for the mlh1 rad18 strain (AID 175); details: S. cerevisiae mlh1 rad18 strain growth inhibition, stronger effect = higher value
Summary of the method: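 Vehicle-treated cultures served as the reference for growth inhibition in a yeast strain carrying DNA damage repair alterations exposed to each compound.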

[16] = NCI Yeast Anticancer Drug Screen. Data for the rad18 strain (AID 177); details: S. cerevisiae rad18 mutant growth inhibition, stronger effect = higher value
Summary of the method: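 Test articles were incubated with altered yeast defective in DNA damage repair. Results are given as inhibition of growth versus vehicle.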

[17] = at 5.0 µM (retest, dose inferred, filed as 0.5)
[18] = at 50.0 µM (retest, dose inferred, filed as 5.0)

Measured: growth inhibition

CN(CCOc1ccc(Cl)cc1)CCOc1ccc(Cl)cc1
inactive: [1]; at 1.2 µM 8% | [1]; at 3.7 µM 18% | [1]; at 11.0 µM 50% | [2]; at 1.2 µM 7% | [2]; at 3.7 µM 7% | [2]; at 11.0 µM 10% | [2]; at 33.0 µM 39% | [3]; at 1.2 µM 4% | [3]; at 3.7 µM 7% | [3]; at 11.0 µM 7% | [3]; at 33.0 µM 3% | [3]; at 100.0 µM 56% | [4]; at 1.2 µM 3% | [4]; at 3.7 µM 13% | [4]; at 11.0 µM 57% | [5]; at 1.2 µM 11% | [5]; at 3.7 µM 17% | [5]; [17] 13% | [5]; at 11.0 µM 51% | [6]; at 1.2 µM 12% | [6]; at 3.7 µM 16% | [6]; [17] 5% | [6]; at 11.0 µM 36% | [7]; at 1.2 µM 28% | [7]; at 3.7 µM 25% | [7]; at 11.0 µM 48% | [8]; [17] 25% | [9]; at 1.2 µM 20% | [9]; at 3.7 µM 18% | [9]; at 11.0 µM 50% | [10]; [17] 11% | [11]; at 1.2 µM 16% | [11]; at 3.7 µM 23% | [11]; [17] 10% | [11]; at 11.0 µM 60% | [12]; at 1.2 µM 8% | [12]; at 3.7 µM 11% | [12]; at 11.0 µM 26% | [13]; at 1.2 µM 13% | [13]; at 3.7 µM 17% | [13]; at 11.0 µM 41% | [14]; at 1.2 µM 18% | [14]; at 3.7 µM 23% | [14]; at 11.0 µM 48% | [15]; [17] 22% | [16]; at 1.2 µM 14% | [16]; at 3.7 µM 11% | [16]; at 11.0 µM 23%
active: [1]; at 33.0 µM 90% | [1]; at 100.0 µM 99% | [2]; at 100.0 µM 99% | [4]; at 33.0 µM 98% | [4]; at 100.0 µM 99% | [5]; at 33.0 µM 97% | [5]; [18] 97% | [5]; at 50.0 µM 99.2% | [5]; at 100.0 µM 99% | [6]; at 33.0 µM 93% | [6]; [18] 99% | [6]; at 50.0 µM 99.5% | [6]; at 100.0 µM 99% | [7]; at 33.0 µM 99% | [7]; at 100.0 µM 99% | [8]; [18] 99% | [8]; at 50.0 µM 99.7% | [9]; at 33.0 µM 90% | [9]; at 100.0 µM 99% | [10]; [18] 97% | [10]; at 50.0 µM 99.5% | [11]; at 33.0 µM 97% | [11]; [18] 98% | [11]; at 50.0 µM 99.6% | [11]; at 100.0 µM 97% | [12]; at 33.0 µM 89% | [12]; at 100.0 µM 99% | [13]; at 33.0 µM 98% | [13]; at 100.0 µM 99% | [14]; at 33.0 µM 98% | [14]; at 100.0 µM 99% | [15]; [18] 99% | [15]; at 50.0 µM 99.5% | [16]; at 33.0 µM 80% | [16]; at 100.0 µM 99%

NC(=O)NC1C(c2ccccc2)=C1c1ccccc1
inactive: [1]; at 1.2 µM 37% | [1]; at 3.7 µM 58% | [2]; at 1.2 µM -2% | [2]; at 3.7 µM 12% | [2]; at 11.0 µM 26% | [2]; at 33.0 µM 26% | [2]; at 100.0 µM 27% | [4]; at 1.2 µM 0% | [4]; at 3.7 µM -2% | [4]; at 11.0 µM 0% | [4]; at 33.0 µM -3% | [4]; at 100.0 µM 19% | [5]; at 1.2 µM 61% | [5]; [17] -19% | [6]; at 1.2 µM 0% | [6]; at 3.7 µM -1% | [6]; [17] -50% | [6]; at 11.0 µM 6% | [6]; at 33.0 µM 5% | [6]; [18] -36% | [6]; at 50.0 µM 13.2% | [6]; at 100.0 µM 27% | [7]; at 1.2 µM 51% | [7]; at 3.7 µM 58% | [8]; [17] -45% | [8]; [18] -10% | [8]; at 50.0 µM 17.4% | [9]; at 1.2 µM -3% | [9]; at 3.7 µM -3% | [9]; at 11.0 µM -3% | [9]; at 33.0 µM -5% | [9]; at 100.0 µM 30% | [10]; [17] -18% | [10]; [18] 62% | [10]; at 50.0 µM 38% | [11]; at 1.2 µM -1% | [11]; at 3.7 µM -6% | [11]; [17] -73% | [11]; at 11.0 µM -4% | [11]; at 33.0 µM -14% | [11]; [18] -68% | [11]; at 50.0 µM -28.7% | [11]; at 100.0 µM -10% | [12]; at 1.2 µM 13% | [12]; at 3.7 µM 20% | [12]; at 11.0 µM 45% | [12]; at 33.0 µM 53% | [12]; at 100.0 µM 48% | [13]; at 1.2 µM -7% | [13]; at 3.7 µM -4% | [13]; at 11.0 µM 14% | [13]; at 33.0 µM 17% | [13]; at 100.0 µM 51% | [14]; at 1.2 µM 8% | [14]; at 3.7 µM 5% | [14]; at 11.0 µM 44% | [14]; at 33.0 µM 56% | [15]; [17] -104% | [15]; [18] -38% | [15]; at 50.0 µM 44.7% | [16]; at 1.2 µM -7% | [16]; at 3.7 µM 3% | [16]; at 11.0 µM 34% | [16]; at 33.0 µM 38% | [16]; at 100.0 µM 38%
active: [1]; at 11.0 µM 71% | [1]; at 33.0 µM 94% | [1]; at 100.0 µM 95% | [3]; at 1.2 µM 74% | [3]; at 3.7 µM 73% | [3]; at 11.0 µM 89% | [3]; at 33.0 µM 96% | [3]; at 100.0 µM 95% | [5]; at 3.7 µM 70% | [5]; at 11.0 µM 84% | [5]; at 33.0 µM 93% | [5]; [18] 79% | [5]; at 50.0 µM 92% | [5]; at 100.0 µM 95% | [7]; at 11.0 µM 73% | [7]; at 33.0 µM 97% | [7]; at 100.0 µM 97% | [14]; at 100.0 µM 84%
